Measured values reported in PubChem BioAssay AID1671194 (National Center for Advancing Translational Sciences (NCATS), 2021).
Among all 140,000 compounds or so, about 240 (0.17%) were called active. Inconclusive results (about 9%) are left out. This is one part of a sample in which actives are shown more often than they occur. The call rests on the fitted dose curve; in most records, active means well fitted inhibition curve with a large enough effect; inconclusive means small, poorly fitted or top-dose-only effect; inactive means no such curve, though single readings can be large or run the other way.

Test: Primary qHTS assay for inhibitors of alpha-synuclein gene (SNCA) expression; further: nearly all actives have a fitted effect of over 45% in size
Settings: HEK-293 SNCA-luciferase knock-in, luminescence, 24 h; series mostly up to 57.2 µM; activity change, negative = inhibition: at the top concentration
From the text: Assay Submitter (PI): Daniel R. Scoles Ph.D.
Department of Neurology, University of Utah, Salt Lake City, Utah
Accumulation of alpha-synuclein is a main underlying pathological feature of Parkinson's disease (PD) and alpha-synucleinopathies, for which lowering expression of the alpha-synuclein gene (SNCA) is a potential therapeutic avenue. Using a cell-based luciferase reporter of SNCA expression we performed a quantitative high throughput screen (qHTS) of 155,885 compounds in dose response. The screening assay was generated using genome editing to insert the luciferase gene downstream and in frame of the SNCA gene in HEK-293 cells (1). A viability counterscreen using GF-AFC was used to eliminate cytotoxic and false positive compounds. After in silico analysis (clustering, removal of frequent hitter nuisance chemotypes), inhibitor compounds from the primary screen were selected for follow up and re-tested at 11-doses in the SNCA-luc cells (luciferase and GF-AFC confirmation), and in CMV-luc expressing cell line to flag general transcriptional repressors.
Described herein are the results of the primary screen for SNCA inhibitors; decrease in luciferase signal (inhibition of the SNCA gene expression) is the desired output for this assay.
1. Dansithong, W., Paul, S., Scoles, D. R., Pulst, S. M., and Huynh, D. P. (2015) Generation of SNCA Cell Models Using Zinc Finger Nuclease (ZFN) Technology for Efficient High-Throughput Drug Screening. PLoS ONE 10, e0136930.
SEQUENCE No. (e.g., 1, 2, 3, etc.); […] (e.g., Cells, Incubation, Reagent, etc.); VALUE; DESCRIPTION
1; Cells; 4 uL; Dispense 1500 HEK-293-SNCA-luc cells/well into Greiner 1536-well white / solid bottom tissue culture treated plate. The plate was covered with metal lids with gas-exchange holes.
2; Incubate; 24 hours; Incubate at 37C, 5% CO2, 95% RH.
3; Compounds; 23 nL; Compounds and controls were transferred via a Kalypsys Pin Tool (Wako USA) equipped with a 1536-slotted pin array. The plate was covered with metal lids with gas-exchange holes.
4; Incubate; 24 hours; Incubate at 37C, 5% CO2, 95% RH.
5; Dispense; 1 uL; Dispense Gly-Phe-7-amino-4-trifluoromethylcoumarin (GF-AFC, prepared at 125 uM in PBS) was added. The plate was covered with metal lids with gas-exchange holes.
6; Incubate; 30 min; Incubate at 37C, 5% CO2.
7; Detector; Fluorescence; Measure fluorescence with ViewLux microplate reader (PerkinElmer) equipped with 405/10 excitation and 540/25 emission filters.
8; Dispense; 3 uL; Dispense ONE-Glo ([…]) lucifase detection reagent was added to each well. Plates were covered with metal lids with gas-exchange holes.
9; Incubate; 15 min; Incubate at room temperature.
10; Detector; Luminescence; Measure luminescence with ViewLux microplate reader (PerkinElmer) equipped with clear filters.
NOTES (numbers refer to sequence above)
1; HEK-293-SNCA-luc were cultured and suspended in phenol-red free DMEM (4.5 g/L glucose, 25 mM HEPES, cat #21063 (Thermo)).
3; Compounds were added to the assay plate in an 11-point intra plate dose response, 1:3 titration in DMSO with a final concentration range of […]. Vehicle-only plates, with DMSO being pin-transferred to every well, were inserted at the beginning of screening runs to confirm expected assay performance. Activity was normalized to wells containing medium only (-100% activity, full inhibition) and SNCA-luc cells treated with DMSO vehicle control (0% activity), contained on the same plate as test samples.
10; Signals were analyzed, and dose-response curves were fit using the Hill equation. Compounds in curve classes -1.1, -1.2, -2.1, -2.2 in the SNCA-luc assay were considered active. Compounds were eliminated from further consideration if also active (curve class -1.1, -1.2, -1.3, -1.4, -2.1, -2.2, -2.3, -2.4) in the GF-AFC cytotoxicity assay.
Potency means the concentration at half of the fitted maximal effect.

Structure (SMILES)	activity change, negative = inhibition	Potency
Cc1ccc(CNC(=O)CSc2c3c(nc4cc(Cl)ccc24)CCCC3)cc1	13.9% (inactive)	–
COc1ccc(-c2cc3nc4c(c(=O)n3[nH]2)CCN(C(=O)c2ccccc2C)C4)cc1	-10.8% (inactive)	–
CCn1ccc(C(=O)N2CCC(C3CCN(C(C)=O)CC3)C2)n1 (stereo not drawn)	4.71% (inactive)	–
COCCNC(=O)[C@@H]1C[C@H](Oc2cccnc2)CN1C(=O)C1CC=CC1	9.07% (inactive)	–
O=C(COc1ccc(F)cc1)NC1CCc2n[nH]c(=O)n2CC1 (stereo not drawn)	-1.66% (inactive)	–
CCOc1ccc(NC(=O)CSc2c3c(nc4ccccc24)CCCC3)cc1	–	28.2 µM (active)
CC[C@H]1CN(C(=O)Nc2cccc(C(F)(F)F)c2)CC[C@H]1CC(=O)NCCSC	-20% [at 87.6 µM] (inactive)	–
CCOc1ccc(N(Cc2ccccc2)C(=O)c2nc(S(C)(=O)=O)ncc2Cl)cc1	–	6.31 µM (active)
c1cc(-c2nc3ccncc3[nH]2)ccn1	-8.24% [at 87.6 µM] (inactive)	–
CCCNC(=O)C1CCC(Cn2c(=O)c3sccc3n(Cc3ccccc3F)c2=O)CC1 (stereo not drawn)	-3.61% (inactive)	–
COc1ccc(-c2ncc3c(n2)OCCN(CC2CC2)C3=O)cc1	-22.4% [at 87.6 µM] (inactive)	–
COc1ccc(CN2CC(Oc3ccc(OC)cc3)C2)cc1	-5.4% [at 87.6 µM] (inactive)	–
O=C1Nc2ccccc2C2(CCN(S(=O)(=O)c3cccc(C(F)(F)F)c3)C2)O1 (stereo not drawn)	-6.5% (inactive)	–
Cc1cn2nc(C(=O)Nc3ccc(F)cc3C)cc2c(N(C)Cc2ccccc2)n1	15.7% (inactive)	–
CCS(=O)(=O)NCC1(COc2ccc(C(F)(F)F)cn2)C[C@@H](O)[C@@H](O)C1 (stereo partly drawn)	4.56% [at 87.6 µM] (inactive)	–
COc1ccc(Cc2nnc3ccc(C(=O)NCCc4ccc(F)cc4)cn23)cc1	15% (inactive)	–
Cc1cccc(Cc2c(C)nc3nc(SCc4ccccc4Cl)nn3c2C)c1	12.7% (inactive)	–
Cc1ccc(CN2CCC(Oc3cnc4c(ccn4CCN[S+](C)(=O)[O-])c3)CC2)c(F)c1	-5.54% (inactive)	–
O=C(c1cccs1)N1CC[C@H](c2nnc(Cc3c[nH]c4ccccc34)o2)C1	-17.1% [at 87.6 µM] (inactive)	–
Cc1ccccc1CN1Cc2nc(NCc3ccncc3)ccc2OCC1=O	-14% [at 87.6 µM] (inactive)	–

Structure (SMILES)	activity change, negative = inhibition	Potency
Cc1ccccc1C(=O)N1CCC2(CC1)CCN(Cc1cccs1)c1ccccc1O2	20% (inactive)	–
COCCNC(=O)c1nc2sccn2c1-c1cccc(OC)c1	20.3% (inactive)	–
N[C@@H]1CCN(Cc2cccc(Oc3ccc(F)cc3)c2)C[C@H]1O	16.8% (inactive)	–
COc1ccccc1-n1c(=O)c(C(=O)N2CCN(C(=O)Cc3ccc(F)cc3)CC2)nc2cccnc21	4.21% (inactive)	–
COc1cccc(-c2ccnc3nc(Cc4cc(F)cc(F)c4)nn23)c1	9.66% (inactive)	–
O=C(O)CCC(=O)N1Cc2ccccc2CC2(CCN(Cc3ccc(O)cc3)C2)C1 (stereo not drawn)	37.4% (inactive)	–
CCOc1ccc(NC(=O)CSc2ncnc3c2sc2ccccc23)cc1	15.5% (inactive)	–
CC(C)NC(=O)C1CCC(Cn2c(=O)c3sccc3n(Cc3ccc(F)cc3)c2=O)CC1 (stereo not drawn)	-16.7% (inactive)	–
O=C(c1ccccc1C1CCNC1)N1CCN(C/C=C/c2ccccc2)CC1 (stereo not drawn)	-3.29% (inactive)	–
O=C(Cc1c[nH]c2ncc(-c3ccccc3F)cc12)N1CCOCC1	-19.1% [at 87.6 µM] (inactive)	–
CNC(=O)[C@H]1C[C@H](Oc2ccccc2)CN1C(=O)CCn1nc(C)cc1C	33.4% (inactive)	–
Cc1nn2c(c1-c1ccccc1-c1ccccc1)N(C(=O)CN1CCOCC1)CCC2	-12% [at 87.6 µM] (inactive)	–
COC[C@H]1CCCN1C(=O)C[C@@H]1C[C@H]2O[C@H](CNC(=O)N[C@@H](C)c3ccccc3)[C@@H](O)[C@H]2O1	3.35% (inactive)	–
Cc1cccc(C(=O)N2CCC3(CC2)CC(CC(=O)NCc2ccncc2)CCO3)c1 (stereo not drawn)	-5.21% (inactive)	–
COc1ccc(-c2ccc3c(n2)CN(CCOc2ccccc2)C(=O)CO3)cc1F	-7.82% [at 87.6 µM] (inactive)	–
COc1cccc(-c2cccc(C(=O)N3CCCC3C(=O)NCc3ccccc3Cl)c2)c1 (stereo not drawn)	0.109% (inactive)	–
COc1ccc(OCC2CCN(CC3(O)CCCNC3)CC2)cc1 (stereo not drawn)	84.6% (inactive)	–
CCCCn1c(=O)c(C(=O)NCCSC)nc2cccnc21	3.61% [at 87.6 µM] (inactive)	–
CN1CCN(C[C@@H]2CN(C(=O)CCc3c[nH]c4ccccc34)C[C@@H]2CO)CC1	1.82% (inactive)	–
CCCCn1c(=O)c(C(=O)N2CCN(C(=O)c3ccccc3)CC2)nc2cccnc21	-2.39% (inactive)	–

Structure (SMILES)	activity change, negative = inhibition	Potency
O=C(c1n[nH]c2c1CCCC2)N1CCC2(CC1)NC(=O)N(c1ccc(F)cc1)N2	0.129% (inactive)	–
Cc1ccccc1C(=O)N1CCC(C(=O)N2CCC(c3nc4ccncc4[nH]3)C2)CC1 (stereo not drawn)	6.85% (inactive)	–
Cc1cc(C)cc(-n2ccnc2SCC(=O)Nc2nc3ccccc3s2)c1	8.94% (inactive)	–
Cn1ncc2c(C(=O)NCc3cccs3)cc(-c3ccc(Cl)nc3)nc21	-4.22% (inactive)	–
O=C(O)COc1ccc(-c2nccc3c2C(=O)N(Cc2ccccc2)CC(COc2cccc(C(F)(F)F)c2)O3)cc1 (stereo not drawn)	0.232% (inactive)	–
COC(=O)c1cccc(NC(=O)N2CCc3c(nc4cc(-c5ccccc5)[nH]n4c3=O)C2)c1	37.1% (inactive)	–
O=[S+]([O-])(c1ccccc1)N1CC2(CCCCN2Cc2cccnc2)Cc2ccccc21 (stereo not drawn)	-16% (inactive)	–
O=C(c1nc2cccnc2n(Cc2ccccc2)c1=O)N1CCN([S+](=O)([O-])c2ccccc2)CC1	-16.6% (inactive)	–
O=S(=O)(c1ccccc1)N1CCC(F)(c2nc(Cc3ccccc3)no2)CC1	-21.3% (inactive)	–
CCn1cc2nc(SCc3ccccc3Cl)n(CCc3ccccc3)c(=O)c2n1	–	14.1 µM (active)
CC(=O)N1CCN(C(=O)C2CCCN2Cc2ccc(-c3cc(C)cc(C)c3)cc2)CC1 (stereo not drawn)	22.3% (inactive)	–
COc1ccc(CC2CCOC3(CCN(C(=O)NCC(C)C)CC3)C2)cc1 (stereo not drawn)	-8.11% (inactive)	–
COc1ccc(OC)c(CN2CCC3(CC2)COCCN3C(=O)OCc2ccccc2)c1	-4.88% (inactive)	–
CC[C@H]1CN(C(=O)c2ccc(F)cc2)CC[C@H]1CC(=O)N[C@@H](CO)CC(C)C	2.09% [at 87.6 µM] (inactive)	–
Cc1ccc2c(C(=O)N3CCCC(C#N)C3)cc(-c3cnn(C(C)C)c3)nc2c1 (stereo not drawn)	3.68% (inactive)	–
O=C(Nc1ccc([C@H]2OCC(=O)N(Cc3ccc(F)cc3)[C@@H]2CO)cc1)c1cccnc1	-11% (inactive)	–
Cc1ccccc1-c1ccnc(-c2nnc(C)n2C(C)C)c1	-7.25% [at 87.6 µM] (inactive)	–
O=C([C@@H]1C[C@H](c2ccc(F)cc2)N([S+](=O)([O-])C2CC2)C1)N1CCN(c2ccccn2)CC1	54.6% (inactive)	–
